Only some compounds are listed: those with a hit (about 3.6% of all), similar ones and a draw of the others.
KKLEB tox = reduces viability of KKLEB cystic fibrosis airway cells | actives 0.36% (n = 360,000) | KKLEB CF airway cells viability, ATPlite luminescence, overnight; active compounds read low; cells stimulated with P. aeruginosa culture filtrate | activity change (cytotoxicity), % at 5 µM | AID 602141;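 active means corrected activity change at or below -50% at 5 µM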
Peg3 prom inh-1 = inhibitors of Peg3 promoter; AID 588405; actives 1.7% (n = 360,000); HeLa PEG-Prom luciferase reporter, luminescence, overnight; inhibition, % at 20 µM;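 active means inhibition of at least 50% at 20 µM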
Mdm2 MdmX PPI = inhibitors of human Mdm2/MdmX interaction | O15151+Q00987 | SaOS-2 split-luciferase Mdm2/MdmX complementation, luminescence | inhibition, % at 8 µM | actives 3% (n = 330,000);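 active means inhibition of at least 50% at 8 µM in the primary screen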
Target sequence (O15151 whole entry, looked up): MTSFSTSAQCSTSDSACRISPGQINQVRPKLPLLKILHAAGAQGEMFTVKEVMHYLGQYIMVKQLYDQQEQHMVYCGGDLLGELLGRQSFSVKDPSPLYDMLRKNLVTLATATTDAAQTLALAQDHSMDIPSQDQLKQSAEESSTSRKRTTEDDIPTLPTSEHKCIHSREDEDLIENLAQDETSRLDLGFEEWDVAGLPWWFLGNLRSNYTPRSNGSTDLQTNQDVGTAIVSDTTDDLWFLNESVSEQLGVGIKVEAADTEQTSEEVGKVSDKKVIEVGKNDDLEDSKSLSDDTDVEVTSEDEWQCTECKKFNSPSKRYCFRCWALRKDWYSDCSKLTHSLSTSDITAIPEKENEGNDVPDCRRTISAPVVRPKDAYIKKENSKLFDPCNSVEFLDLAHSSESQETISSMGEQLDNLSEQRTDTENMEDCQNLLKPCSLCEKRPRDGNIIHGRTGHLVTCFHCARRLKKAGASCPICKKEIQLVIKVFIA
Target sequence (Q00987 whole entry, looked up): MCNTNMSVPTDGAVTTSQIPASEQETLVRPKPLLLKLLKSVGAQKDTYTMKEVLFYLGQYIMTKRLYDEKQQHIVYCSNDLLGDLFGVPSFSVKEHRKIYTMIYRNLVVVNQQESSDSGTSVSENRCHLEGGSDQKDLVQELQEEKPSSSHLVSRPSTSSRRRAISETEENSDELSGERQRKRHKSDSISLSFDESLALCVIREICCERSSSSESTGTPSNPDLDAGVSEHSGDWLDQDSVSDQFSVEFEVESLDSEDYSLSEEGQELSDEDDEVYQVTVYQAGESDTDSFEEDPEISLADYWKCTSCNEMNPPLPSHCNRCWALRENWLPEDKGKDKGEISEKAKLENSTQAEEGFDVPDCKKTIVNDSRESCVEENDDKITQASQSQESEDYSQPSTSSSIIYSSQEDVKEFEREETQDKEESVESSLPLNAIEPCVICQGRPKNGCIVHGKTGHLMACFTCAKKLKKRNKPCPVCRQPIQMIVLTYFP
HSP90 inh = HSP90 refolding inhibition in rabbit reticulocyte lysate; luciferase refolding luminescence, 3 h; inhibition, % at 5.6 µM; actives 0.91% (n = 290,000); AID 1789;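 active means inhibition above the screen-wide mean plus 3 SD, computed separately per campaign, cut at about 16% in these data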;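 further: inhibitors lower the luminescence because luciferase stays unfolded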
LGR2 inh = blocks bursicon-induced cAMP signaling via Drosophila LGR2; AID 720647; inhibition, % at 9.99 µM; actives 0.35% (n = 380,000); HEK293 LGR2, CRE-luciferase, bursicon-stimulated, 4 h;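 active means drop in luminescence signal, shown as inhibition above about 50% in the replicate tests, limit read from the data, passing the limit was not always enough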;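 further: agonist challenge used bursicon conditioned medium at about half maximal strength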
CF NFkB block = blocks PAF-induced NF-kB reporter in cystic fibrosis cells. inhibition, % at 5 µM. actives 0.86% (n = 360,000). KKLEB NF-kB-GFP reporter, GFP fluorescence overnight;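 active means at least 50% inhibition at 5 µM, scaled per plate between neutral and stimulator controls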;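 further: PAF is a Pseudomonas aeruginosa culture filtrate used as stimulus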
Mdm2 MdmX conf = human Mdm2/MdmX binding inhibition, confirmed. shares compounds with Mdm2 MdmX PPI. luminescent assay. inhibition, % at 8 µM. actives 55% (n = 10,000); in the data active means inhibition above about 40%
FLuc counter = inhibits full-length luciferase, flagging false Mdm2/MdmX hits; inhibition, % at 8 µM; actives 77% (n = 6,200); SaOS-2 full-length luciferase counterscreen, luminescence; AID 504607; shares compounds with Mdm2 MdmX PPI;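 active means mean inhibition at 8 µM reaching about 37%, which flags the compound as non-specific, limit read from the data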;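 further: p53-null SaOS-2 cells with luciferase driven by a doxycycline-inducible promoter; compound on cells about two nights before reading with doxycycline added after day one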
Peg3 prom inh-2 = Peg3 promoter inhibition confirmation. inhibition, % at 20 µM. AID 602417. HeLa PEG-Prom luciferase reporter, luminescence, overnight. shares compounds with Peg3 prom inh-1. actives 84% (n = 1,300);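 active means at 20 µM dose, 40% or more inhibition averaged across four replicates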
Hits are given with their value; n = inactive; x = no result shown.

SMILES	KKLEB tox	Peg3 prom inh-1	Mdm2 MdmX PPI	HSP90 inh	LGR2 inh	CF NFkB block	Mdm2 MdmX conf	FLuc counter	Peg3 prom inh-2
C=CCc1cccc(/C=N/NC(=O)C(C)Nc2ccc(C)cc2)c1O (stereo unspecified)	n	55.0	69.6	n	n	n	66.8	41.8	41.2
Cc1cccn2c(=O)c(C(=O)NC3CCCCC3C)c(O)nc12 (stereo unspecified)	n	n	n	x	n	n	x	x	x
C[C@H]1CN([C@@H](C)CO)C(=O)Cc2cc(NC(=O)Nc3ccc(C(F)(F)F)cc3)ccc2O[C@H]1CN(C)S(=O)(=O)c1cn(C)cn1	x	x	x	x	n	x	x	x	x
CCCC(=O)NC(c1ccc(N(C)C)cc1)c1ccc2cccnc2c1O (stereo unspecified)	n	56.6	80.0	n	n	n	79.8	n	68.2
O=C1C(c2ccnc3ccccc23)=C(O)c2ccccc21	n	88	52	n	x	n	n	x	n
COCC(=O)N(C)C[C@H]1Oc2ncc(C#CC(C)(C)O)cc2C(=O)N([C@@H](C)CO)C[C@@H]1C	x	x	x	x	n	x	x	x	x
COc1ccc(-n2nnnc2SCC(=O)c2cccc(OC)c2)cc1	n	n	n	n	n	n	x	x	x
O=C1CSC(=S)N1Cc1cccnc1	n	95.8	94.2	n	x	n	79.8	50.3	50.1
Cc1cc(NC(c2ccc(Cl)cc2)c2ccc3cccnc3c2O)no1 (stereo unspecified)	n	52.8	63.2	n	x	n	82.1	n	63.2
COc1ccc(C(=O)NC(C)c2ccccc2)cc1Br (stereo unspecified)	n	n	n	n	n	n	x	x	x
CN(c1ccccc1)S(=O)(=O)c1ccc(Cl)nc1	n	n	n	n	n	n	x	x	x
Cc1ccc(Cn2c(C)c3cnn(CC(=O)NC4CCCC4)c(=O)c3c2C)cc1	n	n	n	n	n	n	x	x	x
CN(C)CCNC(=O)c1ccccc1-c1cc2ccccc2c(=O)o1	n	n	n	n	n	n	x	x	x
C[C@H]1CN([C@@H](C)CO)C(=O)Cc2cc(NC(=O)Nc3ccc4c(c3)OCO4)ccc2O[C@@H]1CN(C)C(=O)NC1CCCCC1	x	x	x	x	n	x	x	x	x
Cc1ccc(-c2cnc3c(c2)C(=O)N([C@H](C)CO)C[C@@H](C)[C@@H](CN(C)CC2CCCC2)O3)cc1	x	x	x	x	n	x	x	x	x
Cc1ccc(S(=O)(=O)Nc2ccc3c(c2)C(=O)N([C@H](C)CO)C[C@@H](C)[C@H](CN(C)S(=O)(=O)c2c(C)noc2C)OCCCC[C@H](C)O3)cc1	x	x	x	x	n	x	x	x	x
COc1ccc(C(=O)NNC(=O)c2ccccn2)cc1	n	104.6	97.6	75.5	x	n	93.8	n	95.3
O=C(C[C@H]1C[C@H]2c3cc(NS(=O)(=O)c4ccc(F)cc4)ccc3O[C@H]2[C@@H](CO)O1)NCc1cccc(F)c1	x	x	x	x	n	x	x	x	x
CCCNC(=O)N(C)C[C@H]1Oc2ncc(-c3ccc(F)cc3)cc2C(=O)N([C@@H](C)CO)C[C@H]1C	x	x	x	x	n	x	x	x	x
COc1ccc(C(NC(=O)C(C)C)c2ccc3cccnc3c2O)cc1 (stereo unspecified)	n	60.7	76.9	n	n	n	83.2	n	65.9
CN1Cc2c(N3CCOCC3)nc3sc(C(=O)c4ccc(Br)cc4)c(N)c3c2CC1(C)C	n	80	91	n	x	n	61	84	97
O=C(Nc1ccccc1C(=O)Nc1nnc(C(F)(F)F)s1)c1ccccc1	-53	59	97	n	n	n	97	n	87
CCC(=O)NC(c1ccc(C)cc1)c1ccc2cccnc2c1O (stereo unspecified)	n	60.5	79.3	n	n	n	86.3	n	68.5
Nc1nonc1-n1nnc(C(=O)N/N=C/c2cc(Br)ccc2O)c1CNc1ccccc1	n	56	69	n	n	n	66	n	72
CCOC(=O)c1ccc2nc(Nc3nc4ccc(F)cc4s3)sc2c1	n	96	82	n	n	n	60	n	93
SMILES	KKLEB tox	Peg3 prom inh-1	Mdm2 MdmX PPI	HSP90 inh	LGR2 inh	CF NFkB block	Mdm2 MdmX conf	FLuc counter	Peg3 prom inh-2
COC(=O)c1cc(=O)nc2sccn12	n	n	n	n	x	n	x	x	x
Cc1ccc(-c2nnc(-c3ccc(NC(=O)Cc4cccs4)cc3)o2)cc1	-77.2	55.5	78.5	n	n	71.1	n	x	n
C[C@@H]1CCCCO[C@@H](CN(C)C(=O)Nc2cccc3ccccc23)[C@H](C)CN([C@@H](C)CO)C(=O)c2cc(NS(=O)(=O)c3ccc(Cl)cc3)ccc2O1	x	x	x	x	n	x	x	x	x
COc1ccc(C(NC(C)=O)c2cc(Cl)c3cccnc3c2O)cc1 (stereo unspecified)	n	63.6	75.6	n	n	n	71.2	n	64.3
Cc1cccc(S(=O)(=O)N(C)C[C@@H]2OCc3ccccc3-c3ccccc3C(=O)N([C@H](C)CO)C[C@@H]2C)c1	x	x	x	x	n	x	x	x	x
Cc1ccccc1C(=O)N1CCC(C(=O)N2CCN(c3ncccn3)CC2)CC1	n	n	n	x	n	n	x	x	x
Cc1c(CN2CCC(CO)(CCOc3ccccc3)CC2)[nH]c2c(Cl)cccc12	n	99	87	n	n	n	54	64	99
CC1=CC(C)[C@H](/C=N/n2c(=O)[nH]c3c([nH]c4ccc(C)cc43)c2=O)C(C)C1 (stereo partly specified)	n	62	86	n	n	n	n	x	n
C[C@H]1CN([C@@H](C)CO)C(=O)c2cccc(NC(=O)CCCCCC(=O)Nc3ccccc3N)c2O[C@H]1CN(C)C(=O)Nc1ccc(C(F)(F)F)cc1	x	x	x	x	n	x	x	x	x
Oc1[nH]c2ccc(Br)cc2c1N=NC(=S)Nc1ccc(F)cc1	n	65	71	n	n	n	70	43	67
CC=Cc1ccc2n(c1=O)C[C@@H]1[C@@H](CO)[C@H](C(=O)NCCc3cn(C)cn3)[C@H]2N1C(=O)C1CC1 (mixture of isomers)	x	x	x	x	n	x	x	x	x
CCOC(=O)c1c(C)n(-c2ccc(OC)cc2)c2ccc(O)c(CN(C)C)c12	n	55.0	63.7	n	n	n	43.9	53.7	n
CN(C)CCCNc1ncnc2oc(-c3ccccc3)c(-c3ccccc3)c12	n	97	66	n	n	n	n	64	97
Cc1nc(SCC(=O)Nc2ccc(S(=O)(=O)N3CCOCC3)cc2)c2c(C)c(C)sc2n1	n	70	82	x	n	n	44	n	n
CCCCCCSc1ccc(-c2nc3ccc(C)cn3c2NCCCC)cc1OC	x	x	x	x	n	x	x	x	x
CO[C@H]1CN(C)C(=O)c2ccc(NC(=O)c3cc(C)on3)cc2OC[C@@H](C)N(C(=O)C2CC2)C[C@@H]1C	x	x	x	x	n	x	x	x	x
C=C(C)CN1CCN(c2c(CCC#N)c(C)c(C#N)c3nc4ccccc4n23)CC1	n	82	74	n	n	n	n	x	41

Compound activity: PubChem, several laboratories
